Assay [1] is described as follows: compounds binding Alexa647 anti-His antibody – biochemical, small-molecule microarray, 635 nm fluorescence, artefact control for SMM control protein annotation, primary screen (AID 1128).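 Further: score merges feature fluorescence with signal-to-noise for each printed compound spot.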 The conditions noted are these: higher = more signal.
For assay [2], the system named is Human papillomavirus type 1a E7 protein (residues 1-88). The assay is described as follows: HPV1a E7 small-molecule binders, primary screen, biochemical, small-molecule microarray, residues 1-88, 635 nm (AID 1129). The conditions noted are these: small-molecule microarray binding, fluorescence 635 nm; higher = more signal.
Assay [3] has as its target Focal adhesion kinase 1 (Homo sapiens) (UniProt Q05397). The assay is described as follows: PTK2 protein binding on printed compound slides – biochemical, small-molecule microarray, 635/667 nm fluorescence, BSA, DTT, primary screen (AID 1130).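 Further: composite of spot emission at 667 nm and signal to noise over triplicate slides.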 The settings on record: 635 nm fluorescence, higher = more signal.
In assay [4] the test system is Fibrinogen (Alexa647-labelled). The assay is described as follows: Alexa647-fibrinogen binding to printed small molecules – biochemical, small-molecule microarray, 635/667 nm fluorescence, artefact control for SMM control-protein annotation, profiling panel (AID 1131).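 Further: z-score merges 667 nm fluorescence with per-spot signal-to-noise over triplicate slides.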 The settings on record: fibrinogen-A647 binding fluorescence, higher = more signal.
The target of assay [5] is Follistatin (Homo sapiens) (UniProt P19883). Put plainly: FST protein binding to printed compounds – biochemical, small-molecule microarray, 635/667 nm fluorescence, primary screen (AID 1132). The settings on record: 635 nm fluorescence, higher = more signal.
Follistatin (Homo sapiens), sequence (P19883 whole entry, looked up): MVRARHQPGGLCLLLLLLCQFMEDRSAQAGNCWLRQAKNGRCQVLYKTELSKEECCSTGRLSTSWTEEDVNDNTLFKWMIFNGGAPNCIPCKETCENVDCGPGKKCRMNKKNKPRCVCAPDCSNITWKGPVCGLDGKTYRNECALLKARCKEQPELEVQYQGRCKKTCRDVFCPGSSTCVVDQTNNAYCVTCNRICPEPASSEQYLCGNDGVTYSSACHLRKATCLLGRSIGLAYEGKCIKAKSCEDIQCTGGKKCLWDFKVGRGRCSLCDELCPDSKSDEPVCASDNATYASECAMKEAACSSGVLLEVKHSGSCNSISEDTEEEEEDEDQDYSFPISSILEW
The target of assay [6] is Fibroblast growth factor 2 (Homo sapiens) (UniProt P09038). Put plainly: basic fibroblast growth factor binding to printed compounds – biochemical, small-molecule microarray, 635/667 nm fluorescence, primary screen (AID 1133). The conditions noted are these: FGF2, fluorescence 635/667, higher = more signal.
Fibroblast growth factor 2 (Homo sapiens), sequence (P09038 whole entry, looked up): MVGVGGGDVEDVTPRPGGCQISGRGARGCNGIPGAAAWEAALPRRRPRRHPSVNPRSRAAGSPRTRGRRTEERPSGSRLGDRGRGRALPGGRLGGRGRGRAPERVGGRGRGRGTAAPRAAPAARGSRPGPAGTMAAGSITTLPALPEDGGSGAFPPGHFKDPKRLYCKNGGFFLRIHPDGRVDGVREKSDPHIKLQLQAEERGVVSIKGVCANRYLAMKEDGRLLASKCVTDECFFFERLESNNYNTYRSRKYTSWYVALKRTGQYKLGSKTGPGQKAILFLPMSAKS
The nature of assay [7]: JC-1 mitochondrial potential readout, lung cancer cells – cell-based, A549, JC-1 fluorescence, basal, 24 h, 100 nL, profiling panel (AID 1138).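 Further: A549 lung adenocarcinoma cells under basal conditions with no added stimulus; test concentration not given here.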 The conditions noted are these: higher = more signal.
The test system of the next assay is Lefty1. The assay is described as follows: Lefty1 protein binding to printed compounds – biochemical, small-molecule microarray, 635/667 nm fluorescence, primary screen (AID 1139). The settings on record: fluorescence 635/667, higher = more signal.
In assay [8] the test system is wheat germ agglutinin (Triticum aestivum), Alexa647-labelled. The assay is described as follows: Alexa647-WGA lectin binding to printed small molecules – biochemical, small-molecule microarray, 635/667 nm fluorescence, artefact control for SMM control-protein annotation, profiling panel (AID 1140).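 Further: score merges 667 nm feature emission with signal to noise over triplicate slides.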 The conditions noted are these: WGA-A647 binding, 635 nm fluorescence, higher = more signal.

The target in assay [9] is Luciferin 4-monooxygenase (Photinus pyralis) (UniProt P08659). The assay is described as follows: inhibition of purified Photinus pyralis luciferase – biochemical, luminescence, purified enzyme, 2006 set, primary screen (AID 1141).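 Further: cell-free assay with purified firefly luciferase at 100 ng per well in PBS; test concentration not given here.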 The settings on record: purified firefly luciferase, SteadyGlo luminescence, 30 min; higher = more signal, called active from +8 up or from −8 down.
Luciferin 4-monooxygenase (Photinus pyralis), sequence (P08659 whole entry, looked up): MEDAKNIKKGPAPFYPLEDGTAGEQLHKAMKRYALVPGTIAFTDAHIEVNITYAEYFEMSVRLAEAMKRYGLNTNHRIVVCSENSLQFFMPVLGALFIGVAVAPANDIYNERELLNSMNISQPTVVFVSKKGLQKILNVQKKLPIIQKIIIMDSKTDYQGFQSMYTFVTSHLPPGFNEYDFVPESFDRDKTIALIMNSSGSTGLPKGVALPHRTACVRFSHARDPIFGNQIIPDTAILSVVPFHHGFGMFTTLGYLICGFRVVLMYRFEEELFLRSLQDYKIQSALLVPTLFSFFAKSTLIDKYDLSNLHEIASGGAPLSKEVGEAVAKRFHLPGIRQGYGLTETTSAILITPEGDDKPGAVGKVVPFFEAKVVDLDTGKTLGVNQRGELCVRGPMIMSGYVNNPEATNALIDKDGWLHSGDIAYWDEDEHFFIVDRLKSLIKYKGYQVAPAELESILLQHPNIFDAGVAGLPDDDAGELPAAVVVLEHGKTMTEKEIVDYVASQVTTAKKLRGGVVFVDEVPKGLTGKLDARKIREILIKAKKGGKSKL

Assay [10] has as its system Wnt5a (protein binding on small-molecule microarray). Put plainly: small molecules binding Wnt5a protein – biophysical, small-molecule microarray, 635/667 nm fluorescence, primary screen (AID 1142).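 Further: fluorescence read at 667 nm with signal to noise per printed feature.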 The settings on record: 635 nm fluorescence, higher = more signal.
The nature of assay [11]: ATP-based viability of Huh7 replicon cells – cell-based, CellTiter-Glo luminescence, basal, 48 h, cytotoxicity control for HCV replication inhibitor project, primary screen (AID 1143).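 Further: Huh7 hepatoma cells carrying a hepatitis C replication reporter with no stimulus; test concentration not given here.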 The settings on record: higher = more signal, called active from +8 up or from −8 down. In general terms: Replicon systems follow genome replication, usually without infectious particles.
The nature of assay [12]: Pseudomonas biofilm growth suppression – PAO1 strain, BacTiter-Glo luminescence, LB-PBS, primary screen (AID 1144). The conditions noted are these: P. aeruginosa PAO1 biofilm, 12 h, higher = more signal.
The nature of assay [13]: basal CRE-LacZ reporter activity in PC12 – cell-based, unstimulated, primary screen (AID 1145). The settings on record: no forskolin, luminescence, 4.5 h, higher = more signal, called active from +8 up or from −8 down.
The nature of assay [14]: forskolin-driven CRE-LacZ activity in PC12 – cell-based, CRE-LacZ reporter, forskolin-stimulated, primary screen (AID 1146).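 Further: PC12 cells with 6xCRE LacZ reporter stimulated by forskolin 10 µM; beta-galactosidase reporter signal reflecting CREB driven transcription.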 The settings on record: luminescence, 4.5 h, higher = more signal, called active from +8 up or from −8 down.
In assay [15] the target is Streptavidin (Streptomyces avidinii) (UniProt P22629). Put plainly: compounds binding control protein streptavidin – biophysical, small-molecule microarray, 635/667 nm fluorescence, artefact control for SMM compound annotation, primary screen (AID 1147).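 Further: signal reflects streptavidin binding to arrayed compounds as a control protein.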 The conditions noted are these: higher = more signal.
Streptavidin (Streptomyces avidinii), sequence (P22629 whole entry, looked up): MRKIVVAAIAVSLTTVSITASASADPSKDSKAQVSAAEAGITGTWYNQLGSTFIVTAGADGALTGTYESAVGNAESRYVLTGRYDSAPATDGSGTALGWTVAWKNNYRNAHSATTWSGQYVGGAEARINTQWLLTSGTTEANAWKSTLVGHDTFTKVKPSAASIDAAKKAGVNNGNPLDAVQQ
Assay [16] in a line: probe aInhba binding on compound microarray – biochemical, small-molecule microarray, 635/667 nm fluorescence, primary screen (AID 1148).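 Further: score merges 667nm spot fluorescence with signal-to-noise for antibody binding to printed compounds.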 The settings on record: higher = more signal.
For assay [17], the target named is Torsin-1A (Homo sapiens) (UniProt O14656). Put plainly: TOR1A wild-type binding on microarray – cell lysate, small-molecule microarray, lysate, 635/667 nm, primary screen (AID 1149). The conditions noted are these: COS7 hTOR1A-WT lysate, 635 nm fluorescence, higher = more signal.
Torsin-1A (Homo sapiens), sequence (O14656 whole entry, looked up): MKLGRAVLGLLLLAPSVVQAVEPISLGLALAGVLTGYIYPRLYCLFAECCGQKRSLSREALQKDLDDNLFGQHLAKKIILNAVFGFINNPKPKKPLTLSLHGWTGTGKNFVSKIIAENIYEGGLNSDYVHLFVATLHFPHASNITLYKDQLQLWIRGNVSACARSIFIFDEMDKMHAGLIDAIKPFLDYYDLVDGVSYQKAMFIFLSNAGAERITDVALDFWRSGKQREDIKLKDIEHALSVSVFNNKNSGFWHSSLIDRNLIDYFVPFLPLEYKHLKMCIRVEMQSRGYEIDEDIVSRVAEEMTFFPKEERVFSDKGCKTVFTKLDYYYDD
For assay [18] the target is unchanged. The assay is described as follows: torsin A mutant lysate binding on microarrays – cell lysate, small-molecule microarray, COS7 lysate, 635/667 nm fluorescence, primary screen (AID 1150).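 Further: score pools 667 nm emission and signal to noise measuring lysate protein binding.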 The settings on record: COS7 hTOR1A mutant lysate, 635 nm fluorescence, higher = more signal.
Assay [19] concerns Sonic hedgehog protein (Shh). Put plainly: Sonic hedgehog microarray binding compounds – biochemical, small-molecule microarray, 635/667 nm fluorescence, primary screen (AID 1151).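 Further: Shh protein binding to compounds spotted on small-molecule microarray slides; score combines spot fluorescence intensity with signal-to-noise across triplicate slides.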 The conditions noted are these: 635 nm fluorescence, higher = more signal.

Calls of active or inactive are those of the source. Unless noted, how the calls were made is not given here.

Focal adhesion kinase 1 (Homo sapiens), sequence (Q05397 whole entry, looked up): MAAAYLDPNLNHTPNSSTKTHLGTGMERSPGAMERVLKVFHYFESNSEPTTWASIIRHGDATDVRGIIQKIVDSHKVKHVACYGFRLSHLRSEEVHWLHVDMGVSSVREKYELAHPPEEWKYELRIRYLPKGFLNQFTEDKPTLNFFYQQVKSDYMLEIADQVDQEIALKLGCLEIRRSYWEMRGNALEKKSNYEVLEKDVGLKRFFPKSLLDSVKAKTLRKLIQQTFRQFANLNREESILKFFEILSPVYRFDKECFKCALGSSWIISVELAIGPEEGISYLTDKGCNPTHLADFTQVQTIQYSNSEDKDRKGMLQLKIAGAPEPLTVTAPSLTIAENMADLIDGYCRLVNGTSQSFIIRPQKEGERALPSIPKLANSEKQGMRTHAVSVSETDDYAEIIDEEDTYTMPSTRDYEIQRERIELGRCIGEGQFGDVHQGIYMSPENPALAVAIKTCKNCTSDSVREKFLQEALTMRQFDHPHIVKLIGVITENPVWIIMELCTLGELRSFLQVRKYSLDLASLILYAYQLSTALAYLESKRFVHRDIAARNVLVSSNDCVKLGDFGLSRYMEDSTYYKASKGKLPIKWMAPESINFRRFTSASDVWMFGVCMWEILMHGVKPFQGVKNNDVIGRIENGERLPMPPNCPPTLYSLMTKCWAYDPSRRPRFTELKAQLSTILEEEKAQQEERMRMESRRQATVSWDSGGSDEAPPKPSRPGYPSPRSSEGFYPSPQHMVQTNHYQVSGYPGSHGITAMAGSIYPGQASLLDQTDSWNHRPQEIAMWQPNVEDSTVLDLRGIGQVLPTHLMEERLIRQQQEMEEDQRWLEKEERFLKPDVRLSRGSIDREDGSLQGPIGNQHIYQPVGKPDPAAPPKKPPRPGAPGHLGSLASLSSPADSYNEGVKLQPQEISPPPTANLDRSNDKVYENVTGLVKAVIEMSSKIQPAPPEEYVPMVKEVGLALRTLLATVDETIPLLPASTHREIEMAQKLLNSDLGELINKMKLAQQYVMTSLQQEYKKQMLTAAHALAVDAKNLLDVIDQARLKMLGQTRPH

For `COc1cc2c(cc1OC)CN(C(=O)[C@@H]1[C@H]3C(=O)O[C@H](c4ccccc4)[C@H](c4ccccc4)N3[C@H](c3ccc(OCCO)cc3)[C@@]13C(=O)Nc1ccc(C#CC4(O)CCCCCC4)cc13)CC2`, the composite z-score in assay [1] was 0.367; in assay [2], 1.18; in assay [3], -0.226; in [4], 0.966; in [5], 1.41; in [6], 1.13. Moreover, the composite z-score was 1.38 with Lefty1; 0.831 in [8]; 0.754 in [10]; 1.51 in assay [15]; -0.164 in assay [16]; 0.746 with Torsin-1A (Homo sapiens) [17]. Moreover, the figures for the composite z-score (with Torsin-1A (Homo sapiens) [18]; in assay [19]) were 1.09 and 1.44, respectively. Moreover, the z-score in [7] was -0.989; in assay [9], -7.42 (inactive); in assay [11], -3.13 (inactive); in [12], -1.35 (inactive); in [13] it was -0.608 (inactive); in [14], 0.419 (inactive).
`CC(C)(C)N1CC=CC23O[C@@H]4C=CCOC(=O)[C@@H]4[C@H]2C(=O)N(CCCCCCO)[C@@H]3C1=O` (stereo not given in full): the composite z-score is 0.184 in assay [1]; -0.184 in assay [2]; 0.527 in assay [3]; -1.52 in assay [4]; -1.42 in assay [5]; -0.877 in assay [6]. The composite z-score is -0.447 in the assay with Lefty1; 0.132 in assay [8]; -0.373 in assay [10]; -0.772 in [15]; -0.209 in assay [16]; -0.191 with Torsin-1A (Homo sapiens) [17]. Besides, the composite z-score in the assay with Torsin-1A (Homo sapiens) [18] is 0.769; in assay [19], -1.13. Further, the z-score in assay [7] was -0.12; in assay [9] it was -0.234 (inactive); in assay [11], 0.0926 (inactive); in assay [12] it was 2.06 (inactive); in [13] it was 0.475 (inactive); in [14], 0.437 (inactive).
As to `COc1ccc([Si](C)(C)[C@@H]2[C@@H](CC(=O)N(CCO)Cc3ccccc3)O[C@]3(C(=O)N(c4ccccc4)c4ccccc43)[C@H]2C)cc1`, the composite z-score is 1.13 in assay [1]; 1.14 in assay [2]; 0.437 in [3]; 0.874 in assay [4]; 1.07 in assay [5]; 0.716 in assay [6]. In addition, the composite z-score was 1.29 in the assay with Lefty1; 0.291 in assay [8]; 0.272 in [10]; 0.675 in [15]; -0.125 in assay [16]; 0.555 in the assay with Torsin-1A (Homo sapiens) [17]. Besides, the composite z-score with Torsin-1A (Homo sapiens) [18] came to 0.3; in [19], 1.17. Besides, the z-score was 0.0115 in [7]; 0.293 (inactive) in assay [9]; -7.08 (inactive) in assay [11]; -0.334 (inactive) in assay [12]; 7.53 (inactive) in assay [13]; -2.26 (inactive) in assay [14].
For `O=C1NC(=O)C2C1C=CC(C(O)CCc1ccccc1)N2Nc1ccc(Cl)cc1Cl` (stereo not given), the composite z-score in assay [1] was 0.371; in assay [2] it was 1.18; in assay [3], 1.11; in assay [4], 0.363; in [5] it was 0.0611; in assay [6], -0.83. Besides, the composite z-score in the assay on Lefty1 is -0.556; in assay [8], 1.07; in [10], 0.564; in assay [15], 0.209; in assay [16] it was -0.0581; with Torsin-1A (Homo sapiens) [17], 0.689. In addition, the figures for the composite z-score (with Torsin-1A (Homo sapiens) [18]; in assay [19]) were 1.36 and -0.625, respectively. In addition, the z-score in assay [7] was -0.267; in [9] it was 0.369 (inactive); in assay [11], -0.149 (inactive); in assay [12] it was 0.0136 (inactive); in [13], 0.243 (inactive); in assay [14] it was 0.0662 (inactive).
As for `[N-]=[N+]=NCc1ccccc1C[C@]1(C(N)=O)N=C(c2ccc(OCCCO)cc2)O[C@H]1c1ccccc1`, the composite z-score was 0.409 in assay [1]; 1.21 in assay [2]; 0.196 in assay [3]; 0.496 in assay [4]; 1.31 in assay [5]; -0.653 in assay [6]. In addition, the composite z-score in the assay with Lefty1 is -0.625; in assay [8], 1.14; in assay [10], 0.0841; in assay [15], 0.363; in assay [16], 0.0227; in the assay with Torsin-1A (Homo sapiens) [17], 0.851. Moreover, the composite z-score with Torsin-1A (Homo sapiens) [18] was 0.885; in assay [19], -1.23. Further, the z-score in assay [7] is 0.658; in assay [9], 0.856 (inactive); in assay [11], -3.8 (inactive); in assay [12], -1.02 (inactive); in assay [13] it was 0.101 (inactive); in [14], 0.0159 (inactive).

The record behind these values is PubChem BioAssay.
